The values below come from PubChem BioAssay AID588458 (Sanford-Burnham Center for Chemical Genomics, 2011).

The campaign covered roughly 360,000 compounds. About 3,000 (0.83%) were called active. The sample holds actives, similar compounds and a random draw of the others, so the mix is not that of the screen. No stated cut-off is given here; in the data, active means inhibition above about 50%; inactive means the rest.

The target in the test is DNA (cytosine-5)-methyltransferase 1 (Homo sapiens) (UniProt P26358). As to the kind of experiment: human DNMT1 methyltransferase inhibitors, primary screen, biochemical, molecular beacon, fluorescence, HinP1I cleavage, uHTS (AID 588458). As to conditions: at 10 µM, hits give high values.
Sequence of DNA (cytosine-5)-methyltransferase 1 (Homo sapiens) (P26358 504-1616 limits assumed): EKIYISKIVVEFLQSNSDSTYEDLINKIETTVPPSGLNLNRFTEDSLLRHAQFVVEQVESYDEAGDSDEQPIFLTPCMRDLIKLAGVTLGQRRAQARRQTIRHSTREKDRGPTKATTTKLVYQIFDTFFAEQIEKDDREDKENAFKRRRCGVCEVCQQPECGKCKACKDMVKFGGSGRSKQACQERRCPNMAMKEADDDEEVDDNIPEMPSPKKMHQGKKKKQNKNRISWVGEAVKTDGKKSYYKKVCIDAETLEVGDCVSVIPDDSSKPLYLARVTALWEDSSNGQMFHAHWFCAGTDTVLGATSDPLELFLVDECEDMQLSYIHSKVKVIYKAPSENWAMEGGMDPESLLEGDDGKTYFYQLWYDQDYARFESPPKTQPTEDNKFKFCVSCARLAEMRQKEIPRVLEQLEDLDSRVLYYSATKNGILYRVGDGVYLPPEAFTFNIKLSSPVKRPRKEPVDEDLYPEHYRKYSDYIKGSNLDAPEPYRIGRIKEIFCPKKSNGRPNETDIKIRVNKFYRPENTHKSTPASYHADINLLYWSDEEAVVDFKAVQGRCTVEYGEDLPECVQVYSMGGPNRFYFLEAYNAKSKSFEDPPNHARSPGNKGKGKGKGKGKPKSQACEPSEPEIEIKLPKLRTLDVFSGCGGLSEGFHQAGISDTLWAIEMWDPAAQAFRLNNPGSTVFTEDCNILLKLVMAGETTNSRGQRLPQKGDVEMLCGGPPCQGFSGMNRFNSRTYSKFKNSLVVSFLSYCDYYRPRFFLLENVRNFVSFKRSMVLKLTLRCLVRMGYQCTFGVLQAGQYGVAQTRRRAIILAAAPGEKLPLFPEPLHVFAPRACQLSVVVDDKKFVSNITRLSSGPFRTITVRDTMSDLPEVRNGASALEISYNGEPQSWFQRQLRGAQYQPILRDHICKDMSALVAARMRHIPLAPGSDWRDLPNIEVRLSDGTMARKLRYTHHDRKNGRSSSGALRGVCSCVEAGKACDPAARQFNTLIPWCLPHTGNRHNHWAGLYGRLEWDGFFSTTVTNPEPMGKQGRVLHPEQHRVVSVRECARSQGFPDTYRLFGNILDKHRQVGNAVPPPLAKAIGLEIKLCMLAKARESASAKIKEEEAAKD
Regarding `Cc1cccc(NC(=S)N2CCC(c3nc4ccccc4s3)CC2)c1`, the inhibition (reported as % activation of signal) is -5.14% (inactive).

On to `O=C(CN1CCN(S(=O)(=O)c2cccc(Cl)c2)CC1)N1CCCCC1`, for which the inhibition (reported as % activation of signal) is -1.19% (inactive). In the case of `COc1ccc(NC(=O)CCn2ccnc2)c(OC)c1` it was 78.8% (active). For the compound `O=C(CCC1CCCC1)N=C1SC2CS(=O)(=O)CC2N1Cc1ccccc1` (stereo not given), the inhibition (reported as % activation of signal) was 14.4% (inactive). In the case of `CCOC(=O)C1=C(O)/C(=C/c2ccc(OCC(=O)Nc3ccc(C)cc3)cc2)N=C1C` it was 26.9% (inactive); in that of `O=C(Nc1nc(-c2ccco2)c(-c2ccco2)s1)c1ccco1`, 80.6% (active); in that of `CC(C)(C)n1nnc(CCc2nnn(C(C)(C)C)n2)n1`, 0.1% (inactive).

`COc1ccc2c(c1)c(=O)c(C(=O)c1ccc(Cl)cc1)cn2CC(=O)Nc1ccc(F)cc1`: the inhibition (reported as % activation of signal) is 59.8% (active). Then `Cc1c(-c2ccccc2)n[nH]c1C(=O)N=Nc1c(O)[nH]c2ccccc12`, with 47.8% (inactive); and `Cc1cc(C)n2nc(C(=O)N(C)C(c3ccccc3)c3ccccc3)nc2n1`, with 2.32% (inactive).

Take `C=CC[C@@H](CC(=O)N[C@H](CO)Cc1ccccc1)C(=O)N[C@@H](COC(=O)[C@@H](CC=C)Cc1ccc(F)cc1)Cc1c[nH]c2ccccc12`: the inhibition (reported as % activation of signal) was 63.8% (active). In the case of `CCC/C=C(\CCC)C(NC(=O)Cc1ccccc1)c1ccc(C(=O)OC)cc1` (stereo not given) it was 64.2% (active); in that of `CC(NC(=O)COc1ccc(-c2ccccc2)cc1)C1CCCO1` (stereo not given), -1.92% (inactive); in that of `C[C@H]([C@@H](O)[C@@H](O)[C@@H](C)C(C)(C)C)[C@H]1CC[C@H]2C3CC[C@H]4C[C@H](OS(=O)(=O)O)[C@@H](OS(=O)(=O)O)C[C@]4(C)[C@H]3CC[C@]12C` (stereo not given in full), 46.8% (inactive).

Regarding `COc1cc(C2C(N3C(=O)c4ccccc4C3=O)C(=O)N2c2ccc(C)c(C)c2)cc(OC)c1OC` (stereo not given), the inhibition (reported as % activation of signal) was -2.9% (inactive). In the case of `COc1cccc(CC2(CO)CCCN(Cc3ccc(OC(F)F)cc3)C2)c1` (stereo not given) it was 1.47% (inactive); in that of `O=C(c1ccccc1Cl)N(Cc1ccccc1F)N1C(=O)CCCC1=O`, 1.73% (inactive). In the case of `O=C(Nc1ccnn1C1CCN(Cc2cccc(OCCO)c2)CC1)C1CCCC1` it was -0.78% (inactive); in that of `CC(=O)Nc1ccc(Sc2ccccc2C(=O)N2CCCC2)cn1`, -0.06% (inactive).

On to `CCc1cc(CNC(=O)CC2C(=O)NCCN2Cc2ccccc2C(F)(F)F)on1` (stereo not given), for which the inhibition (reported as % activation of signal) was -2.03% (inactive). Then `CCN1CCN(Cc2nc3c(c(=O)n(C)c(=O)n3C)n2CC(=O)c2ccccc2)CC1`, with 75.4% (active). Then `O=C(COC(=O)c1ccncc1)c1ccccc1`, with -0.53% (inactive). As to `CCC(C)(C)NC(=O)CN(C(=O)CCC(=O)Nc1cc(C)ccn1)c1ccc2c(c1)OCCO2`, the inhibition (reported as % activation of signal) is -0.26% (inactive). As to `C/C(=N/N1CCN(Cc2cccc3ccccc23)CC1)c1cccnc1`, the inhibition (reported as % activation of signal) is -1.56% (inactive). In the case of `CC(CCc1ccc(O)cc1)NCc1ccc(Cl)cc1Cl` (stereo not given) it was 1.55% (inactive); in that of `COc1ccccc1OC(C)C(=O)Nc1ccc(S(=O)(=O)Nc2nccs2)cc1` (stereo not given), 0.4% (inactive); in that of `CC1=C(C(=O)N2CCOCC2)CC(CC(=O)NCc2cccs2)C(=O)N1CCCN1CCCC1=O` (stereo not given), 6.83% (inactive). `CCn1ccnc1CNC(=O)CC1C(=O)NCCN1Cc1ccc(F)cc1Cl` (stereo not given): the inhibition (reported as % activation of signal) was -0.81% (inactive). In the case of `COc1ccc(Cc2cc(-c3ccc(F)cc3)n[nH]c2=O)cc1` it was -1.27% (inactive); in that of `O=C(Oc1ccc(-c2nc(-c3ccccn3)no2)cc1)c1ccccc1`, 52.9% (active); in that of `CCN1CCN(C(=O)N[C@@H](C(=O)N[C@@H]2C(=O)N3C(C(=O)O)=C(CSc4nnnn4C)CS[C@H]23)c2ccc(O)cc2)C(=O)C1=O`, 1.74% (inactive). Then `CC(C)C(NC(=O)c1c(F)cccc1F)C(=O)NCc1ccncc1` (stereo not given), with 1.21% (inactive); and `COc1ccc(/C=C2\SC(=N)N(c3ccc(F)cc3)C2=O)cc1`, with 59% (active); and `Cn1c(Nc2ccc(F)cc2)nc2cc(-c3ccsc3)sc2c1=O`, with 1.88% (inactive). On to `O=C(CCC(=O)N/N=C/c1ccc(Br)o1)N/N=C/c1ccc(Br)o1`, for which the inhibition (reported as % activation of signal) is 17% (inactive).

Take `O=S(=O)(c1cccc(-c2nnc(SC(F)F)n2-c2ccccc2)c1)N1CCCCC1`: the inhibition (reported as % activation of signal) was -1.8% (inactive). In the case of `CCOc1ccccc1NC(=S)C(=C([O-])c1ccc2c(c1)OCCO2)[n+]1ccc(CC)cc1` it was -14.6% (inactive); in that of `CCNC(=O)C1CCCN(C(=O)c2ccc(OC)cc2OC)CC1` (stereo not given), -0.58% (inactive). In the case of `CC(=O)OC[C@@H]1CN(Cc2ccccc2)C[C@H](n2cnc3c(NCc4ccco4)ncnc32)O1` it was -4.87% (inactive); in that of `O=C(COC(=O)CCc1c[nH]c2ccccc12)Nc1cccc(Cl)c1`, -4.28% (inactive); in that of `COc1ccc(Cl)cc1NC(=O)CCS(=O)(=O)c1ccc(Br)cc1`, 94.1% (active). In the case of `CC1(Oc2ccc(Cl)cc2)CCN(Cc2csc3ccccc23)C1` (stereo not given) it was 1.6% (inactive).

Regarding `O=C(/C=C/c1cnc2ccccc2n1)NC1CCCCCC1`, the inhibition (reported as % activation of signal) was -5.96% (inactive).

On to `CCCS(=O)(=O)NC(=O)C1(C)CCN(C(=O)c2sccc2C)C1` (stereo not given), for which the inhibition (reported as % activation of signal) was -0.36% (inactive). Regarding `COc1ccc(NC(=O)CCCC2CCCCC2)c(OC)c1`, the inhibition (reported as % activation of signal) is 1.18% (inactive).
